We go through 13 molecules from PubChem BioAssay.

Experiment [1] is described as follows: optical density shifts of acrAB sulA E. coli – strain DRC41, OD650, 48 h, E. coli filamentation inducer project, primary screen (AID 1152).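 Also: E. coli MC1000 strain DRC41 lacking acrAB efflux pump and sulA.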 The following applies: higher = more signal, called active from +8 up or from −8 down.
A short description of experiment [2]: probe aLefty1 binding on compound microarray – biochemical, small-molecule microarray, 635/667 nm fluorescence, primary screen (AID 1153).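 Also: score merges spot fluorescence with signal-to-noise ratio from the scanned slide images.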 The following applies: higher = more signal.
Experiment [3] in a line: plasmodial surface anion channel blockers, osmotic lysis – cell-based, P. falciparum Indochina, OD700, 1 h, primary screen (AID 1154). The following applies: P. falciparum Indochina infected RBC osmotic lysis, higher = more signal, called active from +8 up or from −8 down.
The nature of experiment [4]: plasmodial surface anion channel blockers, osmotic lysis – cell-based, P. falciparum Indochina, OD700, 2 h, primary screen (AID 1155).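 Also: lysis reports solute entry through the parasite surface anion channel PSAC.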 The following applies: P. falciparum Indochina infected erythrocytes, higher = more signal, called active from +8 up or from −8 down.
A short description of experiment [5]: changes in parasitized red cell lysis, either direction – P. falciparum Indochina, OD700, 3 h, PSAC antagonist project, primary screen (AID 1156). The following applies: P. falciparum-infected erythrocytes, osmotic lysis, higher = more signal, called active from +8 up or from −8 down.
The nature of experiment [6]: plasmodial surface anion channel blockers, osmotic lysis – cell-based, P. falciparum Indochina, OD700, 18 h, primary screen (AID 1157). The following applies: P. falciparum Indochina infected erythrocytes, osmotic lysis OD700, 18 h; higher = more signal, called active from +8 up or from −8 down.
A short description of experiment [7]: S6 kinase pathway phospho-S6 level changes – cell-based, A549, cytoblot, luminescence, serum-stimulated, primary screen (AID 1158).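 Also: serum-stimulated A549 lung adenocarcinoma cells; signal is phosphorylated S6 detected by cytoblot immunostaining with HRP secondary.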 The following applies: 5 h, higher = more signal.
The target in experiment [8] is NADPH oxidase 2 (Homo sapiens) (UniProt P04839). Description: compounds shifting NOX2 Amplex Red fluorescence – cell-based, HEK293-NOX2, PMA-stimulated, NOX inhibitor project, primary screen (AID 1159). Also: test concentration not given here. The following applies: 45 min, higher = more signal, called active from +8 up or from −8 down.
In experiment [9] the target is NADPH oxidase 4 (Homo sapiens) (UniProt Q9NPH5). Description: compounds shifting NOX4 Amplex Red fluorescence – cell-based, HEK293-NOX4, tetracycline-induced, NOX inhibitor project, primary screen (AID 1160). The following applies: HEK293-NOX4, Amplex Red H2O2 fluorescence, 45 min; higher = more signal, called active from +8 up or from −8 down.
In experiment [10] the target is NADPH oxidase 5 (Homo sapiens) (UniProt Q96PH1). Description: compounds shifting NOX5 Amplex Red fluorescence – cell-based, HEK293-NOX5, NOX inhibitor project, primary screen (AID 1161). The following applies: HEK293-NOX5, ionomycin, 45 min, higher = more signal.

The source made the active and inactive calls.

Sequence of NADPH oxidase 5 (Homo sapiens) (Q96PH1 whole entry, looked up): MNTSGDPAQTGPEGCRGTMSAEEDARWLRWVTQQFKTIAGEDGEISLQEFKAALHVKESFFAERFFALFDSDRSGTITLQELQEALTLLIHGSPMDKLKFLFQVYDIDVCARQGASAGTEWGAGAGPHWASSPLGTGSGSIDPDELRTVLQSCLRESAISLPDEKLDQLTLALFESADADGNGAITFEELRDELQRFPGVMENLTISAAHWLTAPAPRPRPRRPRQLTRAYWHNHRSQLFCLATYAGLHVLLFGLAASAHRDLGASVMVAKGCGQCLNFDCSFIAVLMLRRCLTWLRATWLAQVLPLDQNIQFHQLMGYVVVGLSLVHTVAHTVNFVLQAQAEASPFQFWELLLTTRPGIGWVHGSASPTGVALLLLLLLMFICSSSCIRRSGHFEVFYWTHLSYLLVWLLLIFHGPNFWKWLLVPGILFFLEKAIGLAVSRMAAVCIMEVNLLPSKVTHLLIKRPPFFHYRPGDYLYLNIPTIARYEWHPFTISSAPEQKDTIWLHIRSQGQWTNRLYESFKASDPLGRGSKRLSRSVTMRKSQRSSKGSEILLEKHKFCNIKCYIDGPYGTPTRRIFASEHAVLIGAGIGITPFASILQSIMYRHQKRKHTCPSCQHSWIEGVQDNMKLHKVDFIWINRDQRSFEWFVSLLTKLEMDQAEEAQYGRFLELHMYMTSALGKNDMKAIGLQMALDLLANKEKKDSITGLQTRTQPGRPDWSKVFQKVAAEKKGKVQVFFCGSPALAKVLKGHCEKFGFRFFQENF
Sequence of NADPH oxidase 2 (Homo sapiens) (P04839 whole entry, looked up): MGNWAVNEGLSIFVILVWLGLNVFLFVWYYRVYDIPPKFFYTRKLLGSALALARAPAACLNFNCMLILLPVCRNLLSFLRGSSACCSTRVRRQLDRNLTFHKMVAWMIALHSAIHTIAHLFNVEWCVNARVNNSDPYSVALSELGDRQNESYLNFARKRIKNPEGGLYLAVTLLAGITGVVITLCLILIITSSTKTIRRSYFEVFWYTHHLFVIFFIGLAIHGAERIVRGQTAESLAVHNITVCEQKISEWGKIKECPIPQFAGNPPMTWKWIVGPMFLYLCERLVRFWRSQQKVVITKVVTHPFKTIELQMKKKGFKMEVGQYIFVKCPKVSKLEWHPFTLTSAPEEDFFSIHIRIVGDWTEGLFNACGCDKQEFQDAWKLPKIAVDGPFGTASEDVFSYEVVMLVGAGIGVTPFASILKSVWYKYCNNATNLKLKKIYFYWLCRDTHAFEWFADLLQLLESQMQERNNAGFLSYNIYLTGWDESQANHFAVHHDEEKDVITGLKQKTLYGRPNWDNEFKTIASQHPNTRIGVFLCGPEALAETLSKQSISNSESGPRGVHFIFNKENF
Sequence of NADPH oxidase 4 (Homo sapiens) (Q9NPH5 whole entry, looked up): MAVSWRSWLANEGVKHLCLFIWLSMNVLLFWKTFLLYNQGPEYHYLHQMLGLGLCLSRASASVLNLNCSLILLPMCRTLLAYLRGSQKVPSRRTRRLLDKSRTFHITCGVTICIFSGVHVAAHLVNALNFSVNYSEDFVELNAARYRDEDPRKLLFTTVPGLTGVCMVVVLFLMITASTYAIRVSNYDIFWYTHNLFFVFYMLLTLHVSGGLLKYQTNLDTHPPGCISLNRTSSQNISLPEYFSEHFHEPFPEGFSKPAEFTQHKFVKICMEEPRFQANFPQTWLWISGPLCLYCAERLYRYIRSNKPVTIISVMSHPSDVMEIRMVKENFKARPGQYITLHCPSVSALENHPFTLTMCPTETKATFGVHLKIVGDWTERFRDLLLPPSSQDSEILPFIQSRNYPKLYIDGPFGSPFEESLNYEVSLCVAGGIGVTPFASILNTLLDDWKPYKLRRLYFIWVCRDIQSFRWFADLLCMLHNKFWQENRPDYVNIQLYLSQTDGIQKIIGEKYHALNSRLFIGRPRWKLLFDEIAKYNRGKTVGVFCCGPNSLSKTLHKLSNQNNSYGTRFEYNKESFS

For the molecule `CC(C)C(CO)N1C(=O)[C@@H]2[C@H]3C(=O)OCC=C[C@H]3OC23C=CCN(c2ccc4ccccc4c2)C(=O)[C@@H]13` (stereo not given in full), the z-score in experiment [1] was -0.165 (inactive); in [3], 0.244 (inactive); in experiment [4], 0.884 (inactive); in [5] it was 0.686 (inactive); in experiment [6], 0.6 (inactive); in experiment [7], -0.575. For the same molecule, the z-score was 0.902 (inactive) in [8], 0.357 (inactive) in experiment [9] and 1.74 in experiment [10]. Besides, in experiment [2], the composite z-score is -0.147.
Consider `NC(=O)NCC#Cc1ccc2c(c1)[C@]1(C(=O)N2)[C@H](C(=O)NC[C@H](O)c2ccccc2)[C@H]2C(=O)O[C@H](c3ccccc3)[C@H](c3ccccc3)N2[C@@H]1c1ccccc1OCCO`, for which the z-score in [1] was 2.23 (inactive); in [3] it was 1.15 (inactive); in [4], -0.658 (inactive); in experiment [5], 0.0336 (inactive); in experiment [6], -2.16 (inactive); in [7], 1.5. The z-score was 0.121 (inactive) in experiment [8], -1.95 (inactive) in experiment [9] and -1.81 in experiment [10]. The molecule further yielded a composite z-score in [2] of 0.157.
Consider `COC(=O)[C@@]1(Cc2ccc(F)cc2)[C@H]2c3cc(C(=O)N(C)C)n(CCCNc4ccc(C(F)(F)F)cc4Cl)c3C[C@H]2CN1C(=O)c1ccccc1`, for which the z-score in experiment [1] is -1.74 (inactive); in [3], 1.36 (inactive); in experiment [4] it was 0.986 (inactive); in [5], 0.277 (inactive); in experiment [6], 1.33 (inactive); in experiment [7], -0.0991. Further, the z-score is 0.844 (inactive) in experiment [8], 0.619 (inactive) in experiment [9] and 0.897 in experiment [10]. The molecule further registered a composite z-score in experiment [2] of 0.634.
Take `Cn1c2c(c3ccccc31)C(=O)C1NC2C=CC1(C)C(=O)OCc1ccccc1` (stereo not given): the z-score in experiment [1] is -1.14 (inactive); in experiment [3], 0.395 (inactive); in [4] it was 0.896 (inactive); in [5] it was 0.808 (inactive); in experiment [6], 0.484 (inactive); in experiment [7], -0.495. The results for the z-score in experiment [8], in experiment [9] and in experiment [10] were -0.343 (inactive), -1.52 (inactive) and 1.31, respectively. This molecule returned a composite z-score in experiment [2] of 0.125.
For the molecule `[N-]=[N+]=Nc1ccccc1[C@H]1OC(c2ccc(OCCCO)cc2)=N[C@@]1(CCS(=O)(=O)c1ccccc1)C(=O)N1CCOCC1`, the z-score in [1] is 0.399 (inactive); in experiment [3], 31 (active); in [4], 23.6 (active); in [5], 1.88 (inactive); in experiment [6], 4.6 (inactive); in [7] it was 0.211. In addition, the z-score is 0.404 (inactive) in experiment [8], 1.56 (inactive) in [9] and 1.36 in [10]. Besides, the composite z-score in [2] was found to be 1.48.
Consider `Cc1ccc(N2C(=O)c3ccccc3[C@@H](C(=O)NC(C)C)[C@@H]2c2ccc(CO)cc2)nc1`, for which the z-score in experiment [1] was 0.358 (inactive); in experiment [3], 2.41 (inactive); in experiment [4], 0.474 (inactive); in experiment [5] it was 0.884 (inactive); in experiment [6] it was 0.596 (inactive); in experiment [7], 0.45. Further, the z-score in experiment [8] is 0.0802 (inactive); in [9], -1.16 (inactive); in [10] it was -2.61. In addition, the composite z-score in experiment [2] is -0.641.
Turning to `COC(=O)[C@@]1(Cc2ccccc2)[C@H]2c3cc(C(=O)N(C)C)n(Cc4cc(F)c(F)c(F)c4)c3C[C@H]2CN1C(=O)c1ccccc1`, the z-score in [1] is -1.61 (inactive); in experiment [3], 8.57 (active); in [4], 1.65 (inactive); in experiment [5], 0.893 (inactive); in [6], 1.4 (inactive); in [7] it was -0.0786. The z-score in [8] was -0.0214 (inactive); in experiment [9], 1.57 (inactive); in experiment [10], 2.13. In experiment [2], this molecule returned a composite z-score of 0.611.
With `COc1ccc([Si](C)(C)[C@H]2[C@H](CCO)O[C@@]3(C(=O)N(Cc4ccccc4)c4ccc(N5C(=O)COc6ccccc65)cc43)[C@@H]2C)cc1`, the z-score was 0.592 (inactive) in experiment [1]; 5.33 (inactive) in experiment [3]; 2.16 (inactive) in experiment [4]; 1.3 (inactive) in experiment [5]; 1.65 (inactive) in experiment [6]; 2.08 in experiment [7]. Besides, the z-score in experiment [8] is -1.74 (inactive); in experiment [9], 1.53 (inactive); in experiment [10], 0.595. This molecule also registered a composite z-score in experiment [2] of 0.167.
Consider `[N-]=[N+]=Nc1ccccc1C[C@]1(C(=O)N2CCCCC2)N=C(c2ccc(OCCCO)cc2)O[C@H]1c1ccccc1N=[N+]=[N-]`, for which the z-score is -0.866 (inactive) in experiment [1]; 30.1 (active) in [3]; 28.3 (active) in experiment [4]; 2.73 (inactive) in experiment [5]; 7.18 (inactive) in [6]; -0.359 in experiment [7]. In addition, the z-score in [8] is -2.39 (inactive); in experiment [9] it was 0.341 (inactive); in experiment [10], -1.08. In experiment [2], this molecule returned a composite z-score of 0.568.
With `COC(=O)c1c2oc(c1C(=O)OC)C(=O)N[C@H](Cc1ccccc1)Cn1nncc1C1(CCCCC1)NC(=O)N[C@H](CO)CC2`, the z-score is 1.74 (inactive) in [1]; 5.12 (inactive) in experiment [3]; 1.58 (inactive) in experiment [4]; 0.52 (inactive) in experiment [5]; 0.628 (inactive) in experiment [6]; 0.14 in [7]. Moreover, the z-score in experiment [8] is -2.86 (inactive); in experiment [9] it was -2.14 (inactive); in experiment [10], -3.47. Besides, the composite z-score in experiment [2] was -0.237.
As to `CN(C)CCCC[C@@H]1NC(=O)[C@@H]2C[C@H](C(=O)NCCCCCCN)[C@H](c3ccc(O)cc3)N2C1=O`, the z-score is -0.337 (inactive) in [1]; 1.98 (inactive) in experiment [3]; 0.288 (inactive) in experiment [4]; 1.28 (inactive) in experiment [5]; 0.229 (inactive) in experiment [6]; -0.648 in experiment [7]. Also, the z-score is 1.46 (inactive) in experiment [8], -0.964 (inactive) in experiment [9] and 1.01 in [10]. Besides, the composite z-score in experiment [2] came out at 1.37.
With `CCCNC(=O)[C@@]1(C)c2ccccc2C(=O)N(Cc2cc(C(F)(F)F)cc(C(F)(F)F)c2)[C@H]1c1ccc(CO)cc1`, the z-score is -0.253 (inactive) in experiment [1]; 4.6 (inactive) in [3]; -0.305 (inactive) in experiment [4]; 1.97 (inactive) in experiment [5]; -0.754 (inactive) in experiment [6]; 1.49 in [7]. Besides, the z-score in [8] was -1.98 (inactive); in experiment [9], -3.17 (inactive); in experiment [10] it was -3.73. The composite z-score in experiment [2] is -0.0711.
For `O=C1OCCC=C[C@H]2OC34C=CCN(CCN5CCOCC5)C(=O)[C@H]3N(CCO)C(=O)[C@@H]4C12` (stereo not given in full), the z-score in experiment [1] was -0.392 (inactive); in [3] it was 0.329 (inactive); in [4], 0.392 (inactive); in [5], 0.918 (inactive); in experiment [6], 0.551 (inactive); in [7] it was 0.65. In addition, the z-score in experiment [8] was 0.808 (inactive); in experiment [9], 0.49 (inactive); in [10] it was 0.0715. In [2], the composite z-score was -0.231.
